ALR H2O2 inh: inhibitors of human sulfhydryl oxidase ALR; purified ALR, DTT oxidation, H2O2 HRP-luminol luminescence; inhibition, % (no concentration beside the values); actives 3.8% (n = 290,000); AID 485317;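 active means mean replicate inhibition above about 79%, with every replicate also reaching it, limit read from the data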
Target sequence (P55789 whole entry, looked up): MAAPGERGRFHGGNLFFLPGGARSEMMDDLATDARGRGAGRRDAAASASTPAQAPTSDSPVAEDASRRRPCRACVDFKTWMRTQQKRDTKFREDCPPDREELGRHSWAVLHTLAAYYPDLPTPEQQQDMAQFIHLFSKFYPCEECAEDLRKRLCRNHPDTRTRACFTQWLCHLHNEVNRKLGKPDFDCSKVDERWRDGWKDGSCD
Mot1-301 SUMO: SUMOylation pathway inhibition by Mot1-301 growth rescue; S. cerevisiae Mot1-301 growth rescue, ATP luminescence, 38.5C; percent above DMSO median, 100 means doubled; growth rescue, % at 18.8 µM; actives 1% (n = 320,000); AID 2716;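 active means every valid replicate shows activation above 250% relative to neutral control wells; inactive means the rest, any valid replicate at or below 250%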;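 further: OY570 slx delta 5 strain wells were the positive control but not used for scaling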
HIF activator: HIF pathway transcriptional activation. U2OS HRE-luciferase reporter, luminescence; normalized: DMSO 0%, desferrioxamine 100%. actives 0.32% (n = 300,000). activation, % at 7.5 µM (by protocol). AID 1910;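 active means mean activation of at least 10% of the iron chelator positive control signal, with at least half of replicates also reaching 10%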
PfM18AAP inh: PfM18AAP enzyme inhibition; actives 1.2% (n = 290,000); AID 1822; recombinant PfM18AAP, H-Glu-NHMec fluorogenic cleavage; inhibition, % at 7.35 µM;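 active means inhibition above the campaign mean inhibition over all tested compounds plus 3 SD, cut at about 28% in these data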;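 further: 0% = plate median of test compound wells and 100% = 2 mM ZnCl2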
The depositor's hits bear a star; i = inactive; ? = inconclusive; . = no result shown; + = active, no number. In the library only some 5.3% were active in any assay of this set; here they are far more common.

SMILES	ALR H2O2 inh	Mot1-301 SUMO	HIF activator	PfM18AAP inh
CSc1ccc(CNCCCN(C)C)cc1	-5	-2	0	4
COc1ccc(N2CCN(C(=O)CNC(=O)Cc3ccccc3)CC2)cc1	79*	1	0	5
COC(=O)c1c(S(C)(=O)=O)nc(-c2ccccc2)[nH]c1=O	60	2	0	7
Cc1ccc(/C(O)=C2/C(=O)C(=O)OC2c2ccc(Cl)cc2)cc1 (configuration not stated)	92*	15	.	4
NC(=O)[C@@H]1CCNc2c(I)cc([N+](=O)[O-])cc2C(=O)N[C@@H](CCC(=O)O)C(=O)N[C@@H](CO)C(=O)N1	3	-7	.	-18
COc1ccc(OS(=O)(=O)c2c(C)noc2C)cc1	-4	-4	0	-2
Cc1cccc(NC(=S)Nc2ccc(N3CCOCC3)cc2)c1C	99*	-15	1	3
N#Cc1ccc(CSc2nnc(NC(=O)c3ccc(=O)[nH]c3)s2)cc1	92*	-8	0	7
Cc1ccc(Nc2cc(C)c3ccc(O)cc3n2)cc1C	88*	109	2	3
CC1=NN(c2ccccc2)C(=O)/C1=C/c1cccc(C)c1	94*	-8	-1	10
COc1ccc(N(CC(=O)Nc2ccccc2C(F)(F)F)C2=NC3CS(=O)(=O)CC3S2)cc1 (configuration not stated)	97*	200	0	1
CCN(CC)c1ccc(/C=N/N2CCN(Cc3ccccc3)CC2)cc1	.	531	-1	10
COc1cc(/C=C2/C(=O)NN(c3ccc(F)cc3)C2=O)cc(Cl)c1O	?	-1	-2	13
N#CCCn1nc(Cc2cccc3ccccc23)c(C#N)c1N	0	331*	0	.
COc1ccc(-c2cc(=O)[nH]c(N3CCN(Cc4ccccc4)CC3)n2)cc1	1	8	-15	1
COC(=O)c1cc2c(s1)-c1ccccc1OC2	0	-8	2	.
CCCc1nc2nc(C)c(NS(=O)(=O)c3ccc(C(C)(C)C)cc3)c(=O)n2[nH]1	22	-19	-2	-1
O=C(Nc1ccc(Cl)cc1)OCc1cncs1	.	-2	3	-2
COC(=O)c1cn(C)c2ccc(S(=O)(=O)N3CCCCC3)cc2c1=O	.	.	90*	-10
Cc1ccc(S(=O)(=O)c2cn(C)c3cc(N4CCOCC4)c(F)cc3c2=O)cc1	-2	-10	0	-3
O=C(O)c1cc(-c2cccc(Cl)c2)nc2nc(N3CCCCC3)sc12	.	-16	0	-4
CC1CCCCC1NC(=O)c1cc(S(=O)(=O)N2CCOCC2)ccc1Cl (configuration not stated)	-20	-8	.	.
Cn1nc([N+](=O)[O-])c(C(C#N)c2nc3ccccc3n2C)c(Cl)c1=O (configuration not stated)	100*	484	-1	1
CCOc1cccc(-c2c(C(=O)N/N=C/c3ccc(Br)cc3)nnn2-c2nonc2N)c1	1	3	10*	3
O=S(=O)(c1cccc(-c2nnc(SCc3nc4ccccc4s3)o2)c1)N1CCOCC1	98*	-16	3	-2
SMILES	ALR H2O2 inh	Mot1-301 SUMO	HIF activator	PfM18AAP inh
CCC(C)Nc1nc2c(c(=O)n(C)c(=O)n2C)n1Cc1ccc(F)cc1 (configuration not stated)	90*	31	0	-3
CCOC(=O)C(=O)NNc1cccc(C)c1C	98*	7	-1	17
Nc1ccc2nc[nH]c2c1	99*	4	3	-7
COc1ccc(NC(=O)c2cccnc2)cc1	-13	33	1	2
CCCC1CCC(c2ccc(/C(N)=N/O)cc2)CC1 (configuration not stated)	94*	204	0	1
CCOc1ccccc1NC(=O)COC(=O)CSc1ccc(Cl)cc1	-9	1	0	-9
O=C(CN1CCN(c2ccc(F)cc2)CC1)Nc1ccc(S(=O)(=O)N2CCOCC2)cc1	?	-3	0	5
COc1ccc(-c2nc(CSCC(=O)NC3CC3)c(C)o2)cc1OC	99*	27	0	-3
O=C(CCCN1C(=O)c2ccccc2C1=O)OC1CSCC1NC(=O)c1ccccc1 (configuration not stated)	-7	299*	0	3
Cn1cc(CNC(=O)C23CC4CC(CC(C4)C2)C3)cn1	-4	16	1	2
O=C(O)c1cccc(Oc2ccc([N+](=O)[O-])cc2)c1	1	-11	.	1
CCn1c(=O)cc(SCC(=O)NCCCN2CCC(C)CC2)c2ccccc21	-5	4	0	8
CCC(Oc1ccccc1)C(=O)Nc1cc(C(F)(F)F)ccc1N1CCOCC1 (configuration not stated)	8	-19	0	.
CC1(C)CN(c2ccccc2)N(C(=O)c2ccc(C#N)cc2)C1=O	85*	7	.	-2
CC(C)CC(=O)N/C(N)=N/c1nc2ccccc2o1	.	4	3	-2
Cc1c(N)cccc1N	86*	77	.	.
COc1ccc(S(=O)(=O)Nc2ccc(NC(C)=O)cc2)cc1Cl	-6	-3	0	5
CCN1C(=O)C(=O)N(Cc2ccc(OC)c(F)c2)C1=O	-1	8	0	0
Cc1ccc(-c2nc(CS(=O)CC(=O)NCCCN3CC(C)CC(C)C3)c(C)o2)cc1 (configuration not stated)	99*	114	0	3
CCC(=O)Nc1nc(-c2ccc3c(c2)OCCO3)cs1	86*	15	3	3
O=C(OCC(=O)N1CCN(C(=O)c2ccco2)CC1)c1ccc(Cl)nc1	-3	86	.	.
Cc1ccc(S(=O)(=O)N(C)c2ccc(OCC(=O)Nc3nc4ccccc4s3)cc2)cc1	-26	19	-1	-5
CCCN1C(=O)/C(=C/c2ccc(OCc3ccc(C(=O)O)cc3)c(OC)c2)NC1=S	92*	-16	0	.
Cc1noc(C)c1C(=O)OCC(=O)NCc1ccc(Cl)cc1	-7	7	.	.
Cc1ccc(N(CC(=O)NC2CCCCC2)C(=O)CNC(=O)c2ccco2)c(C)c1	1	382	-1	1
COCCn1c(SCC(=O)c2ccccc2)nc2c(c1=O)SCC2	94*	.	1	-3
CCOc1ccc(N2CC(C(=O)NC3CCCC3)CC2=O)cc1 (configuration not stated)	-9	2	1	3
CCOc1cc(/C=C/c2cc(C(F)(F)F)[nH]c(=O)n2)ccc1O	99*	-8	0	15
CCCn1c(/C=C/c2ccccc2)nc2ccccc21	1	-9	.	12
